Data published in PubChem BioAssay AID686979 (National Center for Advancing Translational Sciences (NCATS), 2013).
About 50,000 (12%) of roughly 420,000 compounds were called active. Inconclusive results (about 26%) are left out. Calls follow the shape of the dose curve; as a rule, active = well fitted inhibition curve with a large enough effect; inconclusive = small, poorly fitted or top-dose-only effect; inactive = flat fitted curve, though single readings scatter. The list comes from a sample in which actives are over-represented; it also holds similar structures and randomly drawn compounds. Where a call stands in place of a potency, no number is given.

Assay: qHTS for Inhibitors of human tyrosyl-DNA phosphodiesterase 1 (TDP1): qHTS in cells in presence of CPT; also: nearly all actives have a fitted effect of over 55% in size
Conditions: chicken DT40 Tdp1-/-;hTDP1 cells + 20 nM CPT, ATP luminescence, 48 h; series mostly up to 46.2 µM
Summary of the method: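 Cell growth measured by CellTiter-Glo luminescence after a minimum 48 h, 37 C compound exposure with 20 nM CPT in Tdp1-knockout DT40 cells stably expressing hTDP1, seeded 400/well; qHTS titration format.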
Potency is read from the fitted curve at half-maximal effect.

Compound	Potency
COc1ccc(C2C3=C(OC(C)=O)c4ccccc4C3=Nc3c2c(=O)n(C)c(=O)n3C)cc1 (configuration not stated)	inactive
C[C@@H]1CN([C@@H](C)CO)C(=O)c2cc(Br)cnc2O[C@@H]1CN(C)C(=O)C1CCCCC1	inactive
CC(C)OC(=O)CN1C(=O)c2ccccc2C1=O	inactive
Cc1nonc1NC(=O)c1oc2ccccc2c1C	inactive
CCSc1ncc(Cl)c(C(=O)Nc2cc(C)ccc2C)n1	inactive
COc1ccc(CC(NC(C)=O)C(=O)NC2CCN(C(=O)c3ccc(Cl)cc3)CC2)cc1 (configuration not stated)	inactive
COC(=O)c1sccc1NC(=O)CCC1CCCC1	inactive
Nc1cc(N2CCCCCC2)c2nonc2c1[N+](=O)[O-]	inactive
COc1ccc(CCN2C(=O)CC(N3CCC(C(N)=O)CC3)C2=O)cc1OC (configuration not stated)	25.9 µM (active)
CCC(=O)Nc1ccccc1C(=O)N1CCN(Cc2ccccc2)CC1	inactive
COc1ccc(NS(=O)(=O)c2ccc(F)cc2F)cn1	inactive
CNS(=O)(=O)c1cccc(C(=O)OCC(=O)N2c3ccccc3NC(=O)C2(C)C)c1	inactive
O=C(O)CCCN1C(=O)C2C3c4ccccc4C(c4ccccc43)[C@@H]2C1=O (some centres not stated)	inactive
O=C(OCCN1C(=O)c2ccccc2C1=O)[C@@H]1CC(O)CN1S(=O)(=O)c1ccccc1[N+](=O)[O-] (some centres not stated)	inactive
CCCNC(=O)c1c(N)n(-c2ccc(S(N)(=O)=O)cc2)c2nc3ccccc3nc12	inactive
Cc1cccc(CCNS(=O)(=O)c2ccc3c(c2)NC(=O)CO3)c1	inactive
C=CCC[C@H](Cc1ccc(F)cc1)C(=O)OC[C@H](C)NC(=O)[C@H](CC=C)CC(=O)N(CCO)Cc1ccccc1	14.6 µM (active)
Cc1ccc(-c2nc3ccccn3c2Nc2c(C)cccc2C)o1	16.4 µM (active)
O=C1CCC(C(=O)N2CCC(O)(c3ccccc3)CC2)CN1CCc1ccccc1 (configuration not stated)	inactive
CCNS(=O)(=O)c1ccc(CCC(=O)N2CCN(c3ccc(OC)cc3)CC2)cc1	inactive
O=C(NC(=S)N1CCCCC1c1cccnc1)c1ccccc1 (configuration not stated)	inactive
C[C@H](CO)N1C[C@H](C)[C@@H](CN(C)S(=O)(=O)c2ccc(Oc3ccccc3)cc2)OCc2cn(nn2)CCCC1=O	inactive
COC(=O)C(C)Oc1ccc2c(-c3cccc([N+](=O)[O-])c3)cc(=O)oc2c1 (configuration not stated)	inactive
Cc1cc(Cl)ccc1NNC(=O)c1snnc1C	inactive
CC(=O)c1c(C)[nH]c(C(=O)CN2C(=O)NC(C)(C)C2=O)c1C	inactive

Compound	Potency
CCOC(=O)c1cc2c(=O)n3ccccc3nc2n(CCCOC)c1=NC(=O)C(C)(C)Oc1ccc(Cl)cc1	inactive
CCC(=O)N1CCc2cc(Br)cc(S(=O)(=O)CCC(=O)NCc3ccccc3OC)c21	inactive
COc1ccc(S(=O)(=O)NCC(c2ccc(N(C)C)cc2)N2CCCC2)cc1 (configuration not stated)	inactive
CN(C)CCCn1c(SCc2ccc(Cl)cc2)nnc1-c1ccncc1	inactive
COc1cc(CNCCSc2nnnn2C)ccc1OCc1ccc(Cl)cc1Cl	16.4 µM (active)
O=C(C[C@H]1C[C@H](C(=O)N2CCOCC2)[C@@]2(CCC3CCCC3)c3[nH]c4ccc(Cl)cc4c3CCN2C1=O)NCc1ccco1	20.6 µM (active)
CCN(CC)CCNC(=O)c1ccc(NC(=O)c2cc(-c3ccncc3)nc3ccccc23)cc1	14.6 µM (active)
CC1=C(C(=O)N2CCOCC2)CC(CC(=O)NCCCN(C)C)C(=O)N1Cc1ccc(C(C)(C)C)cc1 (configuration not stated)	inactive
O=C(Nc1cccc2ccccc12)c1onc2c1CCCC2	10.3 µM (active)
COc1ccc(CCNC(=O)COC(=O)Cc2cc(OC)c(OC)c(OC)c2)cc1	inactive
COC(=O)c1cc(NC(=O)CC2C(=O)NCCN2C(=O)c2ccc(F)cc2)cc(C(=O)OC)c1 (configuration not stated)	inactive
Cc1cccc(N2CCN(C(=O)CCn3c(=O)c4cccn4c4cccnc43)CC2C)c1 (configuration not stated)	3.66 µM (active)
O=C(Nc1ncc2c(n1)-c1ccccc1OC2)c1ccc(Cl)cc1	inactive
CCOC(=O)CCC(NC(=O)c1ccc(CNc2nc3cc(C(F)(F)F)ccc3nc2C(=O)OCC)cc1)C(=O)OCC (configuration not stated)	inactive
CN(C)c1ccc(NC(=O)CSc2n[nH]c(-c3ccco3)n2)cc1	inactive
CC(=O)NNc1cc(=O)c2c(=O)n(C)c(=O)n(C)c2[nH]1	inactive
C=CCn1c(CCNC(=O)c2cccs2)n[nH]c1=S	inactive
CN(CC(=O)NC1CCCC1)S(=O)(=O)c1cnc[nH]1	inactive
CCCOc1ccc(C2c3c(-c4ccccc4O)n[nH]c3C(=O)N2Cc2cccnc2)cc1 (configuration not stated)	23.1 µM (active)
Cc1ccc(C(=O)OCC(=O)N2CC(C)CC(C)C2)cc1S(=O)(=O)N1CCCCC1 (configuration not stated)	inactive
CC1CN(C(=O)c2cc(COc3c(F)cccc3F)on2)CCN1C (configuration not stated)	inactive
CCCC(=O)n1nc(-c2ccccc2)nc1N	inactive
COc1ccc(S(=O)(=O)NCCCCOc2ccc(Cl)cc2)cc1	10.3 µM (active)
O=C(CSc1nnc(Cc2ccccc2)n1-c1ccccc1)N1CCOCC1	inactive
Cc1ccc(CNC(=O)c2ccc(CS(=O)Cc3cccc(Cl)c3)o2)cc1 (configuration not stated)	inactive

Compound	Potency
CN(N)c1nc(N2CCCC2)nc(N2CCCC2)n1	inactive
Cc1nnc(SCc2nc3ccccc3nc2C)s1	inactive
O=C(O)c1cccc(NC(=O)c2cc(-c3cccc(Cl)c3)nc3ccccc23)c1	inactive
COC(=O)c1ccc(NCC(=O)c2ccccc2)cc1	inactive
CCCCN1C(=O)C(CC(=O)NCc2cccs2)CC(C(=O)N2CCCCCC2)=C1C (configuration not stated)	inactive
CSc1ncccc1C(=O)Nc1ccc2c(c1)OCO2	inactive
COc1cc(NC(=O)Cn2c(=O)n(Cc3ccco3)c(=O)c3oc4ccccc4c32)cc(OC)c1	inactive
O=C1CN(C(=O)COc2c(Cl)cccc2Cl)c2ccccc2N1	inactive
O=C(c1ccc2c(c1)N(Cc1ccccc1)C(=O)c1ccccc1S2(=O)=O)N1CCC(Cc2ccccc2)CC1	8.2 µM (active)
CN1CCN(C(=O)c2ccccc2NC(=O)COc2ccccc2Cl)CC1	inactive
COc1ccc(NC(=O)CSc2nc(SC)ns2)c(OC)c1	inactive
O=c1[nH]c(/C=C\c2cccc(C(F)(F)F)c2)nc(O)c1[N+](=O)[O-]	inactive
CC(C)CN1CCNC(=O)C1CC(=O)N(C)CC1CCOCC1 (configuration not stated)	inactive
COc1ccc(NC(=O)NN2CCN(C)CC2)c(OC)c1	inactive
Cc1ccc(S(=O)(=O)CCC(=O)OCC(=O)N(C)C2CCS(=O)(=O)C2)cc1 (configuration not stated)	inactive
CCc1nnc(NS(=O)(=O)c2ccc(NC(=O)c3cccc(OC(F)(F)C(F)F)c3)cc2)s1	inactive
O=C(CCNS(=O)(=O)c1ccccc1)NCCCc1ccccc1	inactive
COCCCN1C(=O)c2ccc(C(=O)OCC(=O)NCc3ccccc3OC)cc2C1=O	inactive
Cc1ccc(OCC(=O)Nc2ccc(N3CCN(C(=O)c4ccco4)CC3)cc2)c(C)c1	16.4 µM (active)
O=C(CN1CCN(S(=O)(=O)c2cc(Cl)ccc2Cl)CC1)c1ccc(O)c(O)c1	9.2 µM (active)
CC(C)(C)c1ccc(C(=O)NCC(c2ccc(Cl)cc2)N2CCOCC2)cc1 (configuration not stated)	23.1 µM (active)
Cc1ccc(S(=O)(=O)NCC(=O)Nc2ccc3c(c2)OCCO3)cc1	inactive
COc1ccc(S(=O)(=O)NCC2CCCN(C(=O)c3occc3C)C2)cc1 (configuration not stated)	inactive
O=C(CN1CCOCC1)N/N=C/c1ccc(-c2ccc(Br)cc2)o1	inactive
COc1ccc(S(=O)(=O)N2CCN(C(=O)NC3CCCCC3)CC2)cc1	inactive

Compound	Potency
N#Cc1ccc[n+](CC(=O)c2ccc(O)c(O)c2)c1	inactive
Cn1nccc1NC(=O)CC(CC(=O)O)c1ccccc1 (configuration not stated)	inactive
COc1ccc(NC(=O)NCCN2CCN(c3ccc(C)cc3)CC2)c(Cl)c1	inactive
COc1ccc(S(=O)(=O)Nc2ccc3c(c2)OCO3)cc1Cl	inactive
Cc1cccc(C)c1NC(=O)CNC(=O)c1ccc(N2CCOCC2)c([N+](=O)[O-])c1	inactive
COc1ccc(C(C)C)cc1S(=O)(=O)Nc1ncn[nH]1	inactive
COc1ccc(S(=O)(=O)N2CCCCC2)cc1Br	inactive
O=C(Cn1[nH]c(=O)c2ccccc2c1=O)Nc1cccc(-c2nnc3n2CCCCC3)c1	inactive
COC(=O)/C(=C1\Oc2ccc(C(C)(C)C)cc2S1)C(F)(F)F	inactive
NS(=O)(=O)c1ccc2nc(NC(=O)C3=COCCO3)sc2c1	inactive
O=C(NCCC1CCCCN1S(=O)(=O)c1ccccc1)C(=O)NCC1CCCO1 (configuration not stated)	inactive
Cc1cccc[n+]1CC(=O)c1ccccc1	inactive
CC(=O)N1Cc2cc(C(=O)NCc3cccc(F)c3)nc(-c3cccc(C4=CCCC4)c3)c2[C@H]1CCO	18.4 µM (active)
COc1c(C)cc(C(O)c2ncc(-c3cccc(C(F)(F)F)c3)[nH]2)cc1C (configuration not stated)	23.1 µM (active)
O=C(O)/C=C/c1cn(Cc2ccccc2)nc1-c1cccs1	inactive
O=C(Cc1cccs1)NCc1cccc(C(F)(F)F)c1	inactive
CN1C(=O)/C(=C/C=C2\SCCN2C)OC1=S	inactive
O=C(CN1C(=O)NC2(CCCCCC2)C1=O)NCc1cccs1	inactive
CC1CCN(C(=O)c2ccc(S(=O)(=O)Cc3cc(F)ccc3F)c([N+](=O)[O-])c2)CC1	6.51 µM (active)
COc1ccc(NC(=O)c2sc3nc(-c4cc5cccc(OC)c5oc4=O)[nH]c(=O)c3c2C)cc1	inactive
CCOC(=O)C(Sc1ncc(C#N)c(N)n1)C(C)C (configuration not stated)	inactive
COC(=O)[C@@H](Cc1ccccc1)NC(=O)NCCc1ccccc1	inactive
